# IL-2 act = IL-2 activation; 360,000 compounds, 0.065% hits; IL-2 activation reporter assay, cell-based qHTS; stimulated with anti-CD3/CD4/CD28 beads; in transgenic mouse T cells; activation, % (series mostly up to about 46 µM); in the data active means activation above about 50%; inconclusive means mostly about 30% to 49%; further: 0% is about no effect
#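 Screening format: compound pinned onto unstimulated transgenic mouse T cells, 60 min incubation, then anti-CD3/anti-CD4/anti-CD28 bead stimulation for 18 hours at 37 degrees C, followed by EGFP and DsRed detection.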
# a7 integrin act = integrin-mediated muscular dystrophy alleviation activation; alpha7betagal myoblasts, beta-gal FDG fluorescence, 48 h; Potency, µM (series often up to 38.3 µM), without a hit: top-dose activation, most hits filed as activators; 350,000 compounds, 0.064% hits; AID 624291;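 further: potency means the concentration at half of the fitted maximal effect; 100% = response of the positive control SU9516; nearly all actives have a fitted effect of over 60% in size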
#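 Alpha7betagal+/- myoblasts (passage 13) were plated 16-24 hr, then exposed to compounds (1:260 dilution of DMSO stock) for 48 hours at 37C. After MPER lysis, β-galactosidase reporter activity was read as FDG fluorescence (ex 480/em 540) after 30 minutes.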
# BRCA1 expr up = BRCA1 expression activation; MCF7-BRCA1-FFLuc reporter, luminescence, 48 h; response scale: scaled: vehicle 0%, 10 µM genistein 100%; Potency, µM (series often up to 46.1 µM), without a hit: top-dose activation, usual class: activators; 380,000 compounds, 1.1% hits; further: potency means the concentration at half of the fitted maximal effect; nearly all actives have a fitted effect of over 80% in size
#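 Reporter cells (MCF7, BRCA1 promoter-firefly luciferase) received library compounds across a concentration series for 48 h. End-point luminescence was measured and concentration-effect curves derived after normalization.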
# Nrf2 activator = activators of Nrf2 (ARE) signaling. AREc32 ARE-luciferase reporter (MCF7-derived line), luminescence, 24 h. Potency, µM (highest dose often 46.1 µM), for the others: top-dose activation, usual class: activators. 410,000 compounds, 0.31% hits; further: potency means the concentration at half of the fitted maximal effect; % of control where 0% means no effect; nearly all actives have a fitted effect of over 65% in size
#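 Quantitative high-throughput format: AREc32 reporter cells, 1000 per well, received compound by pin transfer and were incubated 24 hr at 37 deg C, 5% CO2, before Steady-Glo luminescence detection.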
# N370S GC mod = inhibits or activates N370S mutant glucocerebrosidase; P04062; N370S GC spleen homogenate, 4MU-glucoside fluorescence; Potency, µM (top dose mostly 59.4 µM), for the others: top-dose activity change, negative = inhibition, usual class: inhibitors; 330,000 compounds, 0.092% hits; AID 2101;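 further: potency means the concentration at half of the fitted maximal effect; 0% = full enzyme activity and -100% = no enzyme basal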
# BCR signal inh = chronic active BCR signaling inhibition; ABC-DLBCL IkBa-CBG/CBR reporter, luminescence ratio, 4 h; Potency, µM (highest dose often 46.1 µM), for inactives: at the highest dose activity change, negative = inhibition, actives largely listed as inhibitors; 340,000 compounds, 0.05% hits; AID 493014; active means well fitted inhibition curve with a large enough effect in the signal ratio, with a control signal flat, not every such curve was filed as active; inconclusive means small, poorly fitted or top-dose-only effect, or effect the other way, or a change in a side signal; the % refers to the signal ratio;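 further: potency means the concentration at half of the fitted maximal effect; plate controls were basal doxycycline-induced cells for no effect and cells given 10 µM MG132 for full effect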
#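 Concentration-response series (up to 46 uM) were applied to TMD8 dual-reporter cells for 4 h at 37C with doxycycline. Green/red ratio, after filter-overlap correction, defined %Activity; red signal alone was normalised to basal cells and zero luminescence.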
# Active calls of the source: *; ? = inconclusive; · = not tested or not shown; ! = not confirmed by another sample; [ ] = another dose, or the depositor's remark. Hits are enriched below; roughly 1.4% of the tested compounds scored in any of these assays. Unless noted, the call rests on the fitted dose curve; in most records, active means well fitted curve in the direction sought with a large enough effect; inconclusive means small, poorly fitted or top-dose-only effect, or another doubt; inactive means no such curve, though single readings can be large; an effect the other way counts as inactive or inconclusive.
SMILES,IL-2 act,a7 integrin act,BRCA1 expr up,Nrf2 activator,N370S GC mod,BCR signal inh
CCCCCCNC(=O)N[C@H](C(=O)NCCC[C@H]1CN2C(=NC[C@H]2C)N1CCC(c1ccccc1)c1ccccc1)C(C)O (some centres undefined),·,·,·,·,-18%,18µM*
O=C(Nc1cccc(O)c1)c1cc(-c2ccccc2Cl)on1,-1,11%,7%,0%,-2%,?
CC(=O)N1CCc2c(sc(NC(=O)c3ccc([N+](=O)[O-])o3)c2C(N)=O)C1,1,-65%,-98%,-5%,·,·
CCOc1ccc(C2(C)NC(=O)N(CCN(C)C)C2=O)cc1 (centres undefined),-2,24%,-20%,-1%,2%,0%
Cc1ccc2nc(-c3ccncc3)[nH]c2c1,0,-12%,2.8µM*,2%,-1%,?
COCCn1cc(C(=O)c2cc(Br)ccc2O)cc(C#N)c1=O,-4,3%,-6%,1%,-5%,12%
CC(C)(C)NNC(=S)Nc1cccc(C(F)(F)F)c1,-5,-16%,-22%,10%,-13%,7.9µM*
Cc1cn([C@@H](CCCCNC(=O)OC(C)(C)C)C(=O)NCCCCCCCCCCC(=O)N2CCN(C(=O)OC(C)(C)C)CC2)nn1,-1,-45%,-47%,-1%,-15%,?
Cc1cc(C)c2cccc(NC(=S)NC(=O)c3ccccc3)c2n1,-1,0%,-44%,?,7%,?
CN(C)C(CNC(=O)c1cc(-c2ccco2)nc2ccccc12)c1ccccc1 (centres undefined),0,1%,-1%,13µM*,·,5%
COc1cccc(NC(=O)CN(C)CC(=O)Nc2ccc3c(c2)OCO3)c1,0,-42%,-11%,0%,·,-7%
CN=C1S/C(=C\c2ccc(O)c(OC)c2)C(=O)N1C,-1,0%,10µM*,13%,·,·
CCCCOc1ccc(S(=O)(=O)N2CCN(c3ccccc3OCC)CC2)cc1,·,·,·,0%,·,·
CCc1ccc(CNC(=O)CSc2c3c(nc4ccc(Cl)cc24)CCCC3)cc1,·,·,·,7%,·,·
CSc1cccc(NC(=O)Nc2ccc(Cl)cc2)c1,0,45%,7.9µM*,0%,-5%,-14%
Cc1ccc2cc(NC(=O)c3ccc(C(C)(C)C)cc3)ccc2n1,-2,-2%,?,-2%,-19%,3%
CC(C)CNC(=O)C(=O)NCC1OCCN1S(=O)(=O)c1cccs1 (centres undefined),0,-7%,-3%,1%,·,·
C=CCN=Cc1c(C)[nH]n(-c2ccccc2)c1=O,-5,-11%,13µM*,5%,6%,17%
O=C(NCC1CCCO1)c1cc(-c2ccco2)nc2ccccc12 (centres undefined),-1,-5%,-3%,11µM*,23%,4%
Cc1ccc(C2CC(c3ccco3)n3ncnc3N2)cc1 (centres undefined),1,-1%,-16%,1%,-4%,0%
CC(C)COc1ccc(CC(=O)NO)cc1,·,·,10%,·,·,·
O=C(Nc1ncccc1O)c1ccc(Oc2ccccc2)cc1,-2,?,74%,13%,2%,?
O=C(Nc1nc(=O)c2ccccc2s1)c1ccccc1,-1,-33%,-62%,2µM*,0%,?
CCCc1nnc(NC(=O)c2cccc(OC)c2)s1,-1,-7%,7.1µM*,0%,9%,?
CN1C(=O)/C(=C/c2cc(N=Nc3ccccc3)ccc2O)SC1=S,5,-3%,-19%,6%,6%,-2%
SMILES,IL-2 act,a7 integrin act,BRCA1 expr up,Nrf2 activator,N370S GC mod,BCR signal inh
Cc1ccc(CNc2ncnc3c2cnn3-c2ccc(Cl)cc2)cc1,·,·,·,0%,·,11%
CC(C)(C)C(=O)NCC(c1ccc2c(c1)OCO2)N1CCOCC1 (centres undefined),·,·,·,0%,·,·
Cc1c(/C=C/C(=O)c2ccc(C(C)C)cc2)cnn1C,-5,-30%,11µM*,2%[9.22 µM],12%,?
O=C(Nc1ccc([N+](=O)[O-])cc1)OC1CCS(=O)(=O)C1 (centres undefined),0,·,22%,0%,·,·
O=C(Nc1ccc2nc(-c3ccc(Br)o3)[nH]c2c1)c1cccs1,2,-13%,10µM*,7%,10%,?
CCN(CC)c1ccc(Nc2cc3n(c(=O)n2)CCc2cc(OC)c(OC)cc2-3)cc1,-1,-42%,-76%,4%,-17%,11µM*
CC1Sc2ccc(S(=O)(=O)CCC(=O)Nc3ccccc3Cl)cc2NC1=O (centres undefined),0,-11%,-3%,0%,?,2%
N#C/C(=C/c1ccc(N2CCCCC2)o1)C(=O)Nc1ccc(Cl)cc1,?,-6%[7.66 µM],4.5µM*,3%,7%,?
Nc1ccc2c(c1)Cc1cc(N)c(Br)cc1-2,-3,-19%,?,7%,·,·
O=C(NC1CCCCC1)c1cc(-c2ccccc2O)on1,1,?,2µM*,2%,-3%,?
Cc1ccccc1C(=O)NC(=S)NCC(=O)c1ccccc1,-1,3%,30%,0%,4%,?
c1ccc(Nc2nc(NCc3ccco3)nc3nccnc23)cc1,·,·,-48%,·,·,·
O=C(CCC1N=C2c3ccccc3N=C(SCc3ccccc3F)N2C1=O)NCc1ccc(F)cc1 (centres undefined),·,·,·,1%,·,9%
CCc1ccc(NC(=O)c2nc(S(=O)(=O)Cc3ccccc3)ncc2Cl)cc1,·,·,·,·,-13%,?
C(/C=C/c1ccco1)=N/N1CCN(c2ccccc2)CC1,-2,-2%,10µM*,16%,0%,?
c1ccc(CSc2ncnc3c2ncn3C2CCCCO2)cc1 (centres undefined),0,31%,?,0%,·,·
CCCCCCOc1ccc(CC(=O)O)cc1,·,·,10%,·,·,·
COCc1nc2oc3ccc(F)cc3c(=O)c2cc1C(=O)OC,-5,7%,4µM*,2%,0%,?
CC[C@H](C)[C@H](NC(=O)[C@H](CCC(=O)O)NC(=O)[C@H](CO)NC(=O)[C@@H](NC(=O)[C@@H](N)CO)C(C)C)C(=O)N[C@@H](CCC(N)=O)C(=O)N[C@@H](CC(C)C)C(=O)N[C@@H](CCSC)C(=O)N[C@@H](Cc1cnc[nH]1)C(=O)N[C@@H](CC(N)=O)C(=O)N[C@@H](CC(C)C)C(=O)NCC(=O)N[C@@H](CCCCN)C(=O)N[C@@H](Cc1cnc[nH]1)C(=O)N[C@@H](CC(C)C)C(=O)N[C@@H](CC(N)=O)C(=O)N[C@@H](CO)C(=O)N[C@@H](CCSC)C(=O)N[C@@H](CCC(=O)O)C(=O)N[C@@H](CCCNC(=N)N)C(=O)N[C@H](C(=O)N[C@@H](CCC(=O)O)C(=O)N[C@@H](Cc1c[nH]c2ccccc12)C(=O)N[C@@H](CC(C)C)C(=O)N[C@@H](CCCNC(=N)N)C(=O)N[C@@H](CCCCN)C(=O)N[C@@H](CCCCN)C(=O)N[C@@H](CC(C)C)C(=O)N[C@@H](CCC(N)=O)C(=O)N[C@@H](CC(=O)O)C(=O)N[C@H](C(=O)N[C@@H](Cc1cnc[nH]1)C(=O)N[C@@H](CC(N)=O)C(=O)N[C@@H](Cc1ccccc1)C(=O)N[C@H](C(=O)N[C@@H](C)C(=O)N[C@@H](CC(C)C)C(=O)NCC(=O)O)C(C)C)C(C)C)C(C)C,·,·,·,·,0%,·
COc1ccc(C2=Nn3c(nnc3-c3ccccc3O)SC2)c(OC)c1,·,·,·,·,7%,·
COc1cccc(-c2nnn(CC(=O)N(CC(C)C)C3CCS(=O)(=O)C3)n2)c1 (centres undefined),0,0%,-17%,-1%,-1%,?
Cc1ccc(CONC(=O)c2ccc(Cl)cc2)cc1,1,10%,8.9µM*,0%,·,?

# Screens as filed in PubChem BioAssay.
